Compounds with a hit are over-represented: about 3.5% of the library has one in this group of screens.
MITF inh – MITF inhibitors, primary screen, biochemical, AlphaScreen, human | inhibition, % at 2.6 µM | AlphaScreen MITF homodimerization, bead proximity signal | 650,000 tested, 0.91% active | AID 1259374, 2018; in the data active = inhibition above about 50%
FBW7 act – FBW7 E3 ligase activators, primary screen, biochemical, AlphaScreen, human | 650,000 tested, 0.13% active | AlphaScreen FBW7–phospho-cyclin E peptide binding, activator screen | normalized activity (activation), % at 26.1 µM | AID 1259310, 2017 | F-box/WD repeat-containing protein 7 (Homo sapiens), Q969H0; in the data active = normalized activity above about 1.9%;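 note: purified mutant Fbw7 with reduced substrate affinity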
TEAD-YAP block – TEAD-YAP interaction inhibition, primary screen, TEAD-YAP interaction inhibitor project, luminescence, HEK-TIYL cells; AID 1259422, 2018; 640,000 tested, 1.4% active; TEAD-Gal4/YAP UAS-luciferase luminescence; inhibition, % at 9.12 µM; in the data active = inhibition above about 32%
GPR151 activ – activators of human GPR151, primary screen, cell-based, PathHunter beta-arrestin, luminescence | G-protein coupled receptor 151 (Homo sapiens), Q8TDV0 | PathHunter beta-arrestin GPR151 cells | activation, % at 11.2 µM | 650,000 tested, 1% active | AID 1508602, 2020; in the data active = activation above about 4.9%
Target sequence (Q8TDV0 whole entry, looked up): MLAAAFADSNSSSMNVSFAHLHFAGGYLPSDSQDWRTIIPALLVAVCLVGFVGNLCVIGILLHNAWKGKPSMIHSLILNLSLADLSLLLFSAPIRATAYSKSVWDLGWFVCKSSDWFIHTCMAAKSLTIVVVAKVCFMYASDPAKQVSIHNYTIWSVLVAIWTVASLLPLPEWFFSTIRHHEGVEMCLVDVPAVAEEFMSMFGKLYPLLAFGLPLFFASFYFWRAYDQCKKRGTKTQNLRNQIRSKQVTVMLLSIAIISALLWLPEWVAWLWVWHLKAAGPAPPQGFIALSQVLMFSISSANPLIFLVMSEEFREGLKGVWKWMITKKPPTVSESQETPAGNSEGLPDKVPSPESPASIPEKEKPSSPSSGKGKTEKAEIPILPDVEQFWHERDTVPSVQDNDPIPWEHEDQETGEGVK
MITF confirm – MITF inhibitors, retest of hits, confirmation, biochemical, AlphaScreen, triplicate; 4,700 tested, 16% active; shares compounds with MITF inh; AlphaScreen MITF homodimerization, biotin/His-MITF beads; inhibition, % at 2.6 µM; AID 1259372, 2018;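 active = inhibition above a cutoff derived from the DMSO control wells, cut at about 28% in these data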;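 note: inhibitors lower the bead chemiluminescence by keeping MITF from dimerizing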
AS interf DR – AlphaScreen optical interference compounds, dose response, counter-screen, biochemical, HTS; IC50, µM; 480 tested, 6% active; shares compounds with MITF inh; AlphaScreen optical interference counterscreen, cell-free; call rule not given here
AS interf ctr – AlphaScreen optical interference compounds, counter-screen for MITF inhibitor project, biochemical, triplicate | shares compounds with MITF inh | LysRS AlphaScreen counterscreen, signal interference | 4,700 tested, 7.6% active | inhibition, % at 2.6 µM;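 active = inhibition above a cutoff derived from the DMSO control wells, cut at about 30% in these data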
Large screens that a line does not name were inactive (follow-up assays come after a bar, where shown).

Cc1noc(C)c1C(=O)NC1=NCCS1	MITF inh 57 | MITF confirm inactive | AS interf ctr inactive
CCOC(=O)c1c(NC(=O)CSc2nnc(CNC(=O)c3ccccc3OC)n2-c2ccc([N+](=O)[O-])cc2)sc2c1CCC2	none
CCC(C)N1CCN(CC2CC3C=CC2C3)CC1 (stereo not given)	MITF inh 73 | MITF confirm inactive | AS interf ctr inactive
C/C(CC(=O)Nc1cccc2c1CCCC2)=N\NC(=O)c1cccc(O)c1	none
O=[N+]([O-])c1ccc(S(=O)(=O)N2CCN(Cc3ccc(Br)cc3)CC2)cc1	MITF inh 61 | MITF confirm inactive | AS interf ctr 36
O=C(O)CCN1C(=O)/C(=C/c2cccc(O)c2)SC1=S	none
COCCCN1C(=O)CC(CC(=O)NC(C)Cc2ccsc2)(c2ccccc2C)C1=O (stereo not given)	none
COCCNC(=O)c1ccc2nc(N3CCOCC3)sc2c1	none
CC1=NN(c2cccc3ccccc23)C(=O)C1	none
CC(C)(C)NS(=O)(=O)c1cc(Br)cc2c1N(C(=O)C1CC1)CC2	none
COc1ccccc1-n1c(=S)sc2c(=O)n(-c3ccccc3)c(SCc3ccccc3F)nc21	none
Nc1cccc(N2C(=O)c3cc(S(=O)O)cc4c(N)c(S(=O)O)cc(c34)C2=O)c1	MITF inh 57.7 | MITF confirm 79.3 | AS interf DR inactive | AS interf ctr inactive
CCCCn1nnc(NC(=O)c2cccc([N+](=O)[O-])c2)n1	none
CCC(C)c1ccccc1NC(=O)CCNC(C)=O (stereo not given)	none
Cc1cccc(NC(=O)C2C3C=CC(C4CC34)C2C(=O)O)c1C (stereo not given)	MITF inh 54.9 | MITF confirm inactive | AS interf ctr inactive
NC(=O)c1ccccc1NC(=S)NC(=O)/C=C/c1ccco1	MITF inh 54, TEAD-YAP block 41 | MITF confirm 70 | AS interf DR inactive | AS interf ctr inactive
CN(C)CCCN(CCCN(C)C)Cc1cccc2ccccc12	MITF inh 55 | MITF confirm inactive | AS interf ctr inactive
Cc1ccc(/C=C/C(=O)NC(C)c2ccccc2)o1 (stereo not given)	none
CSc1ccc(Cc2nnc(NC(=O)C34CC5CC(CC(C5)C3)C4)o2)cc1	MITF inh 52.4 | MITF confirm inactive | AS interf ctr inactive
COc1ccc(COCC(O)CNCCCn2ccnc2)cc1 (stereo not given)	MITF inh 82.5 | MITF confirm inactive | AS interf ctr inactive
O=C(Cc1cccs1)NCCCN1CCOCC1	MITF inh 101.9 | MITF confirm inactive | AS interf ctr inactive
O=C(O)CNc1c2ccccc2nc2ccccc12	none
CC(=O)CCc1ccc(OCC(O)CNC2CCCc3ccccc32)cc1 (stereo not given)	MITF inh 70.2 | MITF confirm inactive | AS interf ctr inactive
Cc1cncc2c(S(=O)(=O)N3CC[C@@H](NC(=O)C(O)c4ccc(F)cc4F)C3)cccc12 (stereo not given in full)	MITF inh 59 | MITF confirm 58 | AS interf DR inactive | AS interf ctr inactive
CN(C(=S)NC(=O)C1(C)CC1(Cl)Cl)c1ccccc1 (stereo not given)	MITF inh 50.6 | MITF confirm inactive | AS interf ctr inactive
NC(=S)N/N=C/c1ccccc1OC(=O)c1cc([N+](=O)[O-])cc([N+](=O)[O-])c1	MITF inh 59.4 | MITF confirm 29.8 | AS interf ctr 53.2
CCOC(=O)N1CCc2c(sc3c2C(=O)NC(c2ccc(Cl)cc2)N3)C1 (stereo not given)	none
COC(=O)Nc1ccc(S(=O)(=O)N2CCC(C)CC2)cc1	MITF inh 74.5 | MITF confirm inactive | AS interf ctr inactive
CC(C)N(C(=O)COC(=O)c1cc(-c2ccco2)nc2ccccc12)C(C)C	MITF inh 54 | MITF confirm 45 | AS interf DR inactive | AS interf ctr inactive
CCOc1ccc2c(c1)cc(CN(C(=O)c1cnccn1)C1CCCCC1)c1nnnn12	none
O=C(NNC(=S)NCc1ccc(Cl)cc1)c1ccccn1	MITF inh 112.2 | MITF confirm 102.3 | AS interf ctr 100.2
CC1CCCC(N2CCN(Cc3ccccc3[N+](=O)[O-])CC2)C1 (stereo not given)	MITF inh 82 | MITF confirm inactive | AS interf ctr inactive
O=S(=O)(c1ccc(F)cc1)N1CCN(c2cc(-n3ccnc3)ncn2)CC1	none
Cn1c2c(c(=O)n(C)c1=O)C(c1ccccc1)C1=C(CC(C)(C)CC1=O)N2 (stereo not given)	none
CCN1CCN(Cc2ccc(OCc3ccccc3)c(OC)c2)CC1	none
CCOc1cccc(OCCCN2CCNCC2)c1	MITF inh 54 | MITF confirm inactive | AS interf ctr inactive
CCCCOC(=O)C1=C(C)NC2=C(C(=O)CCC2)C1c1ccc(Cl)c(Cl)c1 (stereo not given)	none
O=C(Cc1ccc([N+](=O)[O-])cc1)Nc1ccc2c(c1)oc1ccccc12	none
C=CCNC(=O)N1CCN(Cc2nc3ccccc3n2Cc2ccccc2)CC1	MITF inh 78 | MITF confirm inactive | AS interf ctr inactive
COC(=O)c1c(NC(=O)/C=C/C(=O)O)sc2c1CCN(C(C)=O)C2	MITF inh 83.0 | MITF confirm inactive | AS interf ctr inactive
CCOc1ccc(OCCCN2CCN(C)CC2)cc1	MITF inh 79 | MITF confirm inactive | AS interf ctr inactive
Cc1cccc(N2C(=O)NC(=O)/C(=C\c3cc(Br)c(O)c([N+](=O)[O-])c3)C2=O)c1	none
COc1cc(CN2CCSCC2)ccc1OCc1ccccc1	MITF inh 53 | MITF confirm inactive | AS interf ctr inactive
Cc1ccc(NS(=O)(=O)c2ccc3c(c2)OCCN3C)cc1C	none
CC(C)CC(=O)N1CCN(CCCc2ccccc2)CC1	MITF inh 52.3 | MITF confirm inactive | AS interf ctr inactive
O=C(CN1CCCCC1)Nc1c2c(nc3c1CCC3)CCCC2	MITF inh 71 | MITF confirm inactive | AS interf ctr inactive
CC[C@H](Cn1nc(-c2ccc(F)c(F)c2)ccc1=O)NC(=O)c1cnn2cccnc12	none
CCOc1ccccc1NC(=O)c1cccs1	none
CC1=CN2C(=N)/C(=C/c3cc(C)n(-c4ccccc4F)c3C)C(=O)N=C2S1	none
CCCC(=O)N1CCN(c2cc(C)c([N+](=O)[O-])cc2F)CC1	none
Cc1cccc(NCc2ccncc2)c1	MITF inh 77 | MITF confirm inactive | AS interf ctr inactive
COc1ccc(CCNC(=O)c2cccc(-c3cccs3)n2)cc1	none
C=CCc1cc(C)ccc1OCCCCN1CCOCC1	MITF inh 55.8 | MITF confirm inactive | AS interf ctr inactive
CCCCNCCOCCOc1ccc(C)c(C)c1	MITF inh 61 | MITF confirm inactive | AS interf ctr inactive
CC(O)c1nc2ccccc2[nH]1 (stereo not given)	none
CCOC(=O)c1cnc2ccccc2c1Nc1cccc(OC)c1	MITF inh 73.4 | MITF confirm inactive | AS interf ctr inactive
Cc1ccc([N+](=O)[O-])cc1NC(=O)c1ccccc1Cl	none
O=S(=O)(N=S(=O)(/C=C/c1ccccc1)c1ccccc1)c1ccccc1 (stereo not given)	MITF inh 84.3, TEAD-YAP block 34.9 | MITF confirm 28.4 | AS interf DR inactive | AS interf ctr inactive

Source: PubChem BioAssay (The Scripps Research Institute Molecular Screening Center)
